From PubChem BioAssay AID1947 (The Scripps Research Institute Molecular Screening Center, 2009)
The campaign covered roughly 300,000 compounds. About 990 (0.33%) were called active. For the sample, actives were picked, then their nearest neighbours and some compounds at random. A number with no mark means an inactive call.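 How the source made its calls: active means inhibition above the screen mean inhibition plus 3 SD, computed separately per campaign (cut at about 18% in these data); inactive means the rest.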

System: Fam108B (ABHD17B) serine hydrolase [Mus musculus]
Experiment: inhibition of Fam108B (ABHD17B) hydrolase – biochemical, fluorescence polarization, counter-screen for RBBP9 inhibitor project, primary screen (AID 1947);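 further: inhibitors lower polarization as less probe binds the enzyme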
Settings: recombinant Fam108B, FP-Rh probe fluorescence polarization; at 9.51 µM; active compounds read high

SMILES	inhibition
Cc1ccc(-n2c(C)nnc2SCC(=O)NC2CC2)cc1	2.72%
O=C(N/N=C/c1cccnc1)c1cc2ccccc2cc1O	3.37%
Cc1ccc(NS(=O)(=O)c2ccc(C)c(NC(=O)COc3ccc4ccccc4c3)c2)c(C)c1	-29.8%
Oc1c(Cl)cc(Cl)c(Cl)c1Cc1c(O)c(Cl)cc(Cl)c1Cl	48% (active)
COc1cc(OC)cc(C(=O)NCCSCc2ccc(Cl)cc2)c1	-2.49%
O=C(OCC1OC(Oc2ccc(O)cc2)C(O)C(O)C1O)c1ccccc1 (stereo unspecified)	-4.47%
COc1ccc(C(=O)CC(=O)C(=O)Nc2cc([N+](=O)[O-])ccc2OC)cc1	2.15%
CC1(C)C2CCC1(C)C(OC(=O)c1ccc(O)cc1)C2 (stereo unspecified)	-4.06%
CCOc1ccc(N2CC(C(=O)NCCN3C(=O)S/C(=C\c4cccnc4)C3=O)CC2=O)cc1 (stereo unspecified)	0.71%
CC[C@H]1OC(=O)[C@H](C)[C@@H](O[C@H]2C[C@@](C)(OC)[C@@H](O)[C@H](C)O2)[C@H](C)[C@@H](O[C@@H]2O[C@H](C)C[C@H](N(C)C)[C@H]2O)[C@](C)(O)C[C@@H](C)[C@@H]2N[C@@H](COCCOC)O[C@H]([C@H]2C)[C@]1(C)O	-4.04%
COc1ccc(-c2nc(CS(=O)CC(=O)NCc3ccccn3)c(C)o2)cc1 (stereo unspecified)	22.4% (active)
O=C(CSc1nnc(C2CC2)n1Cc1ccccc1)Nc1cccnc1Cl	1.49%
CC(=O)Nc1ccc(NC(=O)CSc2ncnc3c2cnn3Cc2ccccc2)cc1	1.73%
CCOc1ccc(NC(=O)COc2ccc(S(=O)(=O)N3CCCC3)cc2)cc1	-2.57%
Brc1ccccc1C1Nc2cccc3cccc(c23)N1	11.3%
CC(C)[C@H](NC(=O)N1CC(=O)Nc2ccccc21)C(=O)N[C@@H](Cc1c[nH]c2ccccc12)C(=O)O	0.98%
CC(=O)Nc1cccc(-c2csc(Nc3cccc(C)n3)n2)c1	5.89%
COc1ccc(NC(=S)SC)cc1OC	2.25%
Cc1cccc2cc3c(N)c(C(=O)N4CCCc5ccccc54)sc3nc12	18.9% (active)
Cc1ccccc1OCCOc1ccc([N+](=O)[O-])cc1/C=N/n1cnnc1	-2.64%
COc1ccc(NS(=O)(=O)c2cc(NC(=O)CC(=O)c3ccc([N+](=O)[O-])cc3)ccc2C)cc1	18.6% (active)
COC(C[C@@H](O)C[C@H](O)[C@H](C)OCc1ccccc1)OC	4.92%
N#CCC(=O)N/N=C/c1cn(Cc2ccc3ccccc3c2)c2ccccc12	-6.56%

SMILES	inhibition
CN(C)c1ccc(NC(=O)CN2C3CCCC2CC(NC(=O)c2ccccc2)C3)cc1 (stereo unspecified)	-3.02%
COc1cccc(-c2nc(CS(=O)CC(=O)NCc3ccc(F)cc3)c(C)o2)c1 (stereo unspecified)	1.48%
COc1cccc(C2Nc3cccc4cccc(c34)N2)c1	23% (active)
COc1ccccc1C1=Nc2cccc3cccc(c23)N1	6.45%
COCCOC(=O)c1sc(=S)n(CCOC)c1N	30.9% (active)
Cc1ccc([C@@H]2CC=C(C(=O)O)[C@H](c3cccc(Cl)c3)N2S(=O)(=O)c2ccc(C)cc2)cc1	-3.66%
COCC(C)NC(=O)CSc1nc2nn(-c3ccccc3)c(=O)c-2c2n1CCCCC2 (stereo unspecified)	0.63%
COc1ccc(NS(=O)(=O)c2cc(C(=O)Nc3ccccc3C(=O)O)ccc2C)cc1	-3.09%
Cc1nc(NC(=O)c2cccc(Cl)c2)sc1-c1csc(Nc2cccc(Cl)c2)n1	61.2% (active)
CC(=O)NC1=NN(C(C)=O)C(C)(c2ccc(Cl)s2)S1 (stereo unspecified)	-2.49%
COc1ccc(OC)c(/C=C/C(=O)OCC(=O)Nc2ccc3c(c2)OCCO3)c1	-4.2%
COc1ccc2nc(Nc3nc4cc5c(cc4s3)OCCO5)sc2c1	33.1% (active)
CC(=O)Nc1nc(C)c(-c2csc(Nc3ccc(S(N)(=O)=O)cc3)n2)s1	-0.24%
O=C(NNc1c2ccccc2nc2ccccc12)c1cc2ccccc2cc1O	71.8% (active)
COc1ccc(OCC(O)CN(C)C(=O)C(C)Oc2ccccc2)cc1 (stereo unspecified)	3.54%
CC(C)N1CCC(N2CCN(Cc3cccnc3)CC2CCO)CC1 (stereo unspecified)	1.03%
CCn1c(SCc2ccccc2)nc2c(c1=O)SCC2	5.08%
O=C(COc1ccccc1)Nc1nonc1NC(=O)COc1ccccc1	-1.87%
CCN(CC(=O)NCc1ccc(Cl)cc1)C(=O)CSc1ccccc1	1.51%
COc1ccc(NC(=O)CSc2nnc(Cc3ccccc3)c(=O)n2N)cc1	0.31%
N=C1C(=O)OCC1c1ccccc1NC(=O)CN1CCCCC1 (stereo unspecified)	-3.29%
Cc1[nH]n(C(N)=S)c(=O)c1N=Nc1ccc(Cl)cc1Cl	20.8% (active)
O=C(NNC(=O)c1cnccc1C(F)(F)F)c1ccc(Cl)cc1	-3.08%

SMILES	inhibition
Fc1ccc(/C=N/Nc2nc(-c3cccnc3)nc3ccccc23)cc1	-5.98%
CCN(CC(=O)Nc1ccc2c(c1)OCO2)S(=O)(=O)c1ccccc1	3.09%
C/C=C/C(=O)Nc1ccc(N2CCN(c3ccc(C(F)(F)F)cn3)CC2)nc1	8.22%
Cc1cc(C)c2c(Cn3ccnc3)cc(=O)oc2c1	-0.08%
CC1=NN(C(N)=S)C(=O)C1N=Nc1cc(Cl)ccc1Cl (stereo unspecified)	1.09%
O=C(NN=C1CCC(=NNC(=O)c2cccnc2)CC1)c1cccnc1	-0.8%
CCCC(=O)Nc1ccc2c(c1)nc(CCNC(=O)c1ccco1)n2C	3.43%
CSc1c(SCc2ccccc2)cnn(Cc2ccccc2)c1=O	52.1% (active)
O=C(COC(=O)CCCNC(=O)c1ccc(Cl)cc1)Nc1cc(Cl)ccc1Cl	4.35%
Cc1ccc(-n2ncc3c(=O)n(-c4ccc(C)c(C)c4)c(-c4ccco4)nc32)cc1	-5.3%
O=c1cc(O)nc(SCc2ccccc2Cl)[nH]1	-1.05%
CN1/C(=C\C=C2\N=C(c3ccc(F)cc3)OC2=O)C(C)(C)c2ccccc21	-7.15%
Cc1cc(C)c(C2C3=C(Nc4c2c(C)nn4-c2ccccn2)c2ccccc2C3=O)c(C)c1 (stereo unspecified)	-5.56%
CC(C)(C)OC(=O)NNc1c2ccccc2nc2ccccc12	10.9%
CCOC(=O)c1sc(=NC(=O)/C=C/c2cccs2)n(C)c1C	-2.21%
CC(CC(=O)N1CCN(c2ccccc2)CC1)S(=O)(=O)c1ccc2c(c1)NC(=O)CS2 (stereo unspecified)	-0.25%
COc1ccc(/C=C/C(=O)OCC(=O)Nc2cccc(Oc3ccccc3)c2)c(OC)c1	21.4% (active)
Cc1ccc(-c2ccnc3[nH]n(-c4ccccc4)c(=O)c23)cc1	-1.58%
O=C(Cn1ncc2c3ccccc3n(Cc3ccccc3)c2c1=O)NCCCN1CCOCC1	-3.84%
COc1ccc(Nc2ncc(C(=O)N3CCN(c4ccccc4OC)CC3)c3ccccc23)cc1	5.14%
Cc1cccc(COc2ccccc2/C=N/Nc2ccc([N+](=O)[O-])cc2)c1	23% (active)
Oc1oc(-c2ccccc2Br)nc1/C=N/c1ccccn1	25.5% (active)
COc1ccc2nc(NC(=O)c3ccc(Br)s3)sc2c1	-2.97%

SMILES	inhibition
Cc1nc2scc(-c3cccs3)c2c(=O)n1N	7.81%
O=C(NNC(=O)c1ccc(-c2ccccc2)cc1)Nc1ccccc1	-2.01%
COc1ccc(-c2csc3nc(-c4ccccc4F)oc(=O)c23)cc1OC	21.9% (active)
Cc1cccc(N=Nc2c(C)[nH]n(-c3ccccc3)c2=O)c1	4.19%
C=CCn1c(=S)[nH]c2scc(-c3ccco3)c2c1=O	18.5% (active)
CC1=CC2=NC(=O)CC(C)(C(=O)N(CC(=O)NC(C)(C)C)Cc3ccccc3)N2C=C1 (stereo unspecified)	0.82%
CCn1cc(CN2CCCC(CNS(=O)(=O)Cc3ccccc3)C2)cn1 (stereo unspecified)	-2.99%
CC(=O)Nc1ccc(S(=O)(=O)Nc2nc(-c3ccc(C(C)(C)C)cc3)cs2)cc1	5.38%
O=C(N/N=C/c1cc(Cl)cc([N+](=O)[O-])c1O)C(O)(c1ccccc1)c1ccccc1	7.58%
Fc1ccccc1N=C1Nc2cccc3cccc1c23	3.49%
CCOC(=O)N1CCC(O)(c2cc(C)c(C)cc2C)CC1	1.15%
Cc1ccc(-c2ccnc3nc(Sc4ncc(C(F)(F)F)cc4Cl)nn23)cc1	-3.23%
CC(=O)Nc1ccc(Oc2ccc3c(c2)C(=O)NC3=O)cc1	0.73%
CSCCC1NC2(C(=O)Nc3ccc(Cl)cc32)[C@@H]2C(=O)N(C3CCCC3)C(=O)[C@H]12 (stereo partly specified)	-1.72%
Cc1nn(Cc2ccccc2)c2c1C(c1ccccc1)C(C#N)=C(N)O2 (stereo unspecified)	4.14%
CN(C)C(=O)c1cccn(Cc2cccc(C(F)(F)F)c2)c1=O	0.5%
CC(C)C(=O)N1CCC2(CC1)Oc1ccc(F)cc1C(=O)C21CC(c2ccccc2)=NO1 (stereo unspecified)	1.14%
Fc1cccc(Cl)c1CSc1ccc(-c2ccco2)nn1	-2.56%
CC(/C=N/NC(=O)c1ccncc1)=C\c1ccco1	-1.58%
COc1ccc(CNC(=O)CN(C(=O)c2csnn2)c2cnc3ccccc3c2)cc1	2.77%
C=CCCC(=O)Nc1nc(C)c(-c2csc(Nc3ccc(Cl)cc3)n2)s1	-6.01%
CC(=O)c1ccc(-c2ccc(Cn3c(C)nc4cc(N)c(C)nc43)cc2)cc1	-2.95%
